PubChem BioAssay (Tox21)
A number with no mark means an inactive call. Active and inactive are the calls of the source. Calls follow the shape of the dose curve; as a rule, active = well fitted curve in the direction sought with a large enough effect in the repeat runs; inconclusive = weak or mixed curves; inactive = flat fitted curve, though single readings scatter. Positions of bridges follow the written chain, without caps; N, C: chain ends. Non-standard residues stand in square brackets, D forms with d. Residues, ends and D or L forms follow the SMILES beside them. *: point of attachment. X1 = CC[C@@H](C)[C@@H](N)C1=N[C@H](C(=O)*)CS1; d(aIle) = CC[C@H](C)[C@@H](N)C(=O)O; dOrn = NCCC[C@@H](N)C(=O)O

Test: qHTS assay to test for compound auto fluorescence at 460 nm (blue) in HEK293 cell free culture (AID 720681); also: potency is read from the fitted curve at half-maximal effect
Conditions: cell-free medium, autofluorescence 405/460 nm (blue); series mostly up to 46 µM; fluorescence, % of fluorescent control: at the top concentration
Summary of the method: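 Compounds were added to cell-free DMEM with 10% FBS and fluorescence read directly. The blue channel used 405 nm excitation and 460 nm emission, with triamterene as the reference fluorophore.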
% is scaled to controls: 0 for no effect and ±100 for the full control effect.

SMILES | fluorescence, % of fluorescent control | Potency
CN1[C@@H](CC(=O)c2ccccc2)CCC[C@H]1C[C@H](O)c1ccccc1 | -0.0625% | –
CCN1CCCC1CNC(=O)c1cc(S(=O)(=O)CC)ccc1OC (stereo not given) | – | inactive
Nc1nc(NC2CC2)c2ncn([C@@H]3C=C[C@@H](CO)C3)c2n1 | 0.005% | –
Cc1cc(N)c2ccccc2[n+]1CCCCCCCCCC[n+]1c(C)cc(N)c2ccccc21 | 0.129% [at 18.6 µM] | –
CC[C@@H](C)[C@H](N)C(=O)O | 0.102% | –
CCCCCCCCCCCCN1CCCC1=O | -0.147% [at 91.3 µM] | –
CC1(C)C[C@@H]1C(=O)N/C(=C\CCCCSC[C@H](N)C(=O)O)C(=O)O | – | inactive
CC12CCC(C[N+](C)(CCC[N+](C)(C)C)C1)C2(C)C (stereo not given) | 0.0056% | –
CC(C)(COP(=O)(O)OP(=O)(O)OC[C@H]1O[C@@H](n2cnc3c(N)ncnc32)[C@H](O)[C@@H]1OP(=O)(O)O)C(O)C(=O)NCCC(=O)NCCS (stereo not given in full) | -0.0258% | –
O=C1c2ccccc2-c2n[nH]c3cccc1c23 | – | 14.1 µM (active)
CO[C@H](C(=O)[C@@H](O)[C@@H](C)O)C1Cc2cc3cc(O[C@H]4C[C@@H](O[C@H]5C[C@@H](O)[C@H](O)[C@@H](C)O5)[C@@H](O)[C@@H](C)O4)c(C)c(O)c3c(O)c2C(=O)[C@H]1O[C@H]1C[C@@H](O[C@H]2C[C@@H](O[C@H]3C[C@](C)(O)[C@H](O)[C@@H](C)O3)[C@H](O)[C@@H](C)O2)[C@H](O)[C@@H](C)O1 (stereo not given in full) | – | inactive
CCOC(=O)Cc1ccc(-c2ccccc2)cc1 | 0.0025% | –
CC(=O)O[C@H]1C[C@@H]2CC[C@@H]3[C@H](CC[C@@]4(C)[C@H]3C[C@H]([N+]3(C)CCCCC3)[C@@H]4OC(C)=O)[C@@]2(C)C[C@@H]1[N+]1(C)CCCCC1 | -0.0277% | –
O=C1c2c(O)cccc2[C@H]([C@@H]2O[C@H](CO)[C@@H](O)[C@H](O)[C@H]2O)c2cc(CO)cc(O)c21 | – | inactive
CC1CCCCN1CCCOC(=O)c1ccccc1 (stereo not given) | -0.146% | –
O=C(O)CCCC/C=C(\c1ccccc1)c1cccnc1 | 0.012% | –
CC[C@@H](C)[C@@H](N)C1=N[C@H](C(=O)N[C@@H](CC(C)C)C(=O)N[C@@H](CCC(=O)O)C(=O)N[C@@H](C(=O)N[C@@H]2CCCCNC(=O)[C@@H](CC(N)=O)NC(=O)[C@@H](CC(=O)O)NC(=O)[C@@H](Cc3cnc[nH]3)NC(=O)[C@@H](Cc3ccccc3)NC(=O)[C@@H]([C@H](C)CC)NC(=O)[C@@H](CCCN)NC2=O)[C@@H](C)CC)CS1 (X1-LE[d(aIle)][dK][dOrn][dI][dF][dH][dD][dN]; lactam 4-C) | – | inactive

SMILES | fluorescence, % of fluorescent control | Potency
NC(=S)NS(=O)(=O)c1ccc(N)cc1 | 0.0687% | –
CO[C@H]1C[C@@H]2CC[C@@H](C)[C@@](O)(O2)C(=O)C(=O)N2CCCC[C@H]2C(=O)O[C@H]([C@H](C)C[C@@H]2CC[C@@H](O)[C@H](OC)C2)CC(=O)[C@H](C)C=C(C)[C@@H](O)[C@@H](OC)C(=O)[C@H](C)C[C@H](C)/C=C/C=CC=C1C | – | inactive
CC(=O)[C@]1(O)Cc2c(O)c3c(c(O)c2[C@@H](O[C@H]2C[C@H](N)[C@H](O)[C@H](C)O2)C1)C(=O)c1ccccc1C3=O | -0.231% | –
N=C(N)n1cccn1 | 0.169% | –
C=CC[N+]1([C@H]2C[C@H]3[C@@H]4CC[C@H]5C[C@H](O)[C@@H](N6CCOCC6)C[C@]5(C)[C@H]4CC[C@]3(C)[C@H]2OC(C)=O)CCCC1 | 0.0011% | –
CCc1ncnc2cc(OC)c(OC)cc12 | -0.171% | –
C=CC1=C(C(=O)O)N2C(=O)[C@@H](NC(=O)/C(=N\O)c3csc(N)n3)[C@H]2SC1 (stereo in doubt) | – | inactive
CC(=O)N[C@@H](C=O)[C@H](O)[C@H](O)[C@@H](O)CO | – | inactive
CNCC(=O)N[C@@H](CCCN=C(N)N)C(=O)N[C@H](C(=O)N[C@@H](Cc1ccc(O)cc1)C(=O)N[C@H](C(=O)N[C@@H](Cc1cnc[nH]1)C(=O)N1CCC[C@H]1C(=O)N[C@@H](C)C(=O)O)C(C)C)C(C)C | 0.617% | –
CCCOC(=O)c1ccccc1O | 0.0241% | –
CC(C)(S)C(=O)N[C@@H](CS)C(=O)O | – | inactive
CCCCCCCC/C=C\CCCCCCCC(=O)N(CCO)CCO | -0.0902% [at 91.3 µM] | –
Oc1ccc(Cl)cc1C1CCCC1 | 0.0078% [at 91.3 µM] | –
O=C(O)/C=C/C(=O)Nc1ccc(S(=O)(=O)Nc2nccs2)cc1 | 0.0494% | –
Nc1ccc(N)c([N+](=O)[O-])c1 | -0.585% [at 91.3 µM] | –
N#Cc1c(N(CC(=O)O)CC(=O)O)sc(C(=O)O)c1CC(=O)O | -0.063% | –
N[C@@H](Cc1ccc(O)c(O)c1)C(=O)O | 0.962% | –

Test: qHTS assay to test for compound auto fluorescence at 535 nm (green) in HEK293 cell free culture (AID 720682)
Conditions: cell-free medium, green autofluorescence 485/535 nm, hits give high values; series mostly up to 46 µM; activity change: at the top concentration
Summary of the method: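 Green-label autofluorescence (485 nm excitation, 535 nm emission) measured on compound added to cell-free culture medium (DMEM, 10% FBS). Output is expressed relative to fluorescein.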

SMILES | activity change | outcome
CN1[C@@H](CC(=O)c2ccccc2)CCC[C@H]1C[C@H](O)c1ccccc1 | -0.0122% | –
CCN1CCCC1CNC(=O)c1cc(S(=O)(=O)CC)ccc1OC (stereo not given) | – | inactive
Nc1nc(NC2CC2)c2ncn([C@@H]3C=C[C@@H](CO)C3)c2n1 | -0.0619% | –
Cc1cc(N)c2ccccc2[n+]1CCCCCCCCCC[n+]1c(C)cc(N)c2ccccc21 | -0.0141% [at 18.6 µM] | –
CC[C@@H](C)[C@H](N)C(=O)O | -0.0312% | –
CCCCCCCCCCCCN1CCCC1=O | -0.0242% [at 91.3 µM] | –
CC1(C)C[C@@H]1C(=O)N/C(=C\CCCCSC[C@H](N)C(=O)O)C(=O)O | – | inactive
CC12CCC(C[N+](C)(CCC[N+](C)(C)C)C1)C2(C)C (stereo not given) | 0.0689% | –
CC(C)(COP(=O)(O)OP(=O)(O)OC[C@H]1O[C@@H](n2cnc3c(N)ncnc32)[C@H](O)[C@@H]1OP(=O)(O)O)C(O)C(=O)NCCC(=O)NCCS (stereo not given in full) | -0.106% | –
O=C1c2ccccc2-c2n[nH]c3cccc1c23 | 0.29% | –
CO[C@H](C(=O)[C@@H](O)[C@@H](C)O)C1Cc2cc3cc(O[C@H]4C[C@@H](O[C@H]5C[C@@H](O)[C@H](O)[C@@H](C)O5)[C@@H](O)[C@@H](C)O4)c(C)c(O)c3c(O)c2C(=O)[C@H]1O[C@H]1C[C@@H](O[C@H]2C[C@@H](O[C@H]3C[C@](C)(O)[C@H](O)[C@@H](C)O3)[C@H](O)[C@@H](C)O2)[C@H](O)[C@@H](C)O1 (stereo not given in full) | – | inactive
CCOC(=O)Cc1ccc(-c2ccccc2)cc1 | -0.068% | –
CC(=O)O[C@H]1C[C@@H]2CC[C@@H]3[C@H](CC[C@@]4(C)[C@H]3C[C@H]([N+]3(C)CCCCC3)[C@@H]4OC(C)=O)[C@@]2(C)C[C@@H]1[N+]1(C)CCCCC1 | -0.0317% | –
CS(=O)(=O)c1ccc([C@@H](CC2CCCC2)C(=O)Nc2cnccn2)cc1Cl | -0.0356% [at 91.3 µM] | –
O=C1c2c(O)cccc2[C@H]([C@@H]2O[C@H](CO)[C@@H](O)[C@H](O)[C@H]2O)c2cc(CO)cc(O)c21 | – | inactive
CC1CCCCN1CCCOC(=O)c1ccccc1 (stereo not given) | 0.0457% | –
O=C(O)CCCC/C=C(\c1ccccc1)c1cccnc1 | -0.114% | –
CC[C@@H](C)[C@@H](N)C1=N[C@H](C(=O)N[C@@H](CC(C)C)C(=O)N[C@@H](CCC(=O)O)C(=O)N[C@@H](C(=O)N[C@@H]2CCCCNC(=O)[C@@H](CC(N)=O)NC(=O)[C@@H](CC(=O)O)NC(=O)[C@@H](Cc3cnc[nH]3)NC(=O)[C@@H](Cc3ccccc3)NC(=O)[C@@H]([C@H](C)CC)NC(=O)[C@@H](CCCN)NC2=O)[C@@H](C)CC)CS1 (X1-LE[d(aIle)][dK][dOrn][dI][dF][dH][dD][dN]; lactam 4-C) | – | inactive

SMILES | activity change | outcome
NC(=S)NS(=O)(=O)c1ccc(N)cc1 | 0.0114% | –
CO[C@H]1C[C@@H]2CC[C@@H](C)[C@@](O)(O2)C(=O)C(=O)N2CCCC[C@H]2C(=O)O[C@H]([C@H](C)C[C@@H]2CC[C@@H](O)[C@H](OC)C2)CC(=O)[C@H](C)C=C(C)[C@@H](O)[C@@H](OC)C(=O)[C@H](C)C[C@H](C)/C=C/C=CC=C1C | – | inactive
O=C1[O][Bi][O]c2ccccc21 | -0.0448% | –
N=C(N)n1cccn1 | 0.0574% | –
C=CC[N+]1([C@H]2C[C@H]3[C@@H]4CC[C@H]5C[C@H](O)[C@@H](N6CCOCC6)C[C@]5(C)[C@H]4CC[C@]3(C)[C@H]2OC(C)=O)CCCC1 | -0.014% | –
CCc1ncnc2cc(OC)c(OC)cc12 | -0.0564% | –
C=CC1=C(C(=O)O)N2C(=O)[C@@H](NC(=O)/C(=N\O)c3csc(N)n3)[C@H]2SC1 (stereo in doubt) | – | inactive
CC(=O)N[C@@H](C=O)[C@H](O)[C@H](O)[C@@H](O)CO | – | inactive
CNCC(=O)N[C@@H](CCCN=C(N)N)C(=O)N[C@H](C(=O)N[C@@H](Cc1ccc(O)cc1)C(=O)N[C@H](C(=O)N[C@@H](Cc1cnc[nH]1)C(=O)N1CCC[C@H]1C(=O)N[C@@H](C)C(=O)O)C(C)C)C(C)C | 0.0452% | –
CCCOC(=O)c1ccccc1O | -0.0401% | –
CC(C)(S)C(=O)N[C@@H](CS)C(=O)O | – | inactive
CCCCCCCC/C=C\CCCCCCCC(=O)N(CCO)CCO | -0.0237% [at 91.3 µM] | –
Oc1ccc(Cl)cc1C1CCCC1 | -0.0001% [at 91.3 µM] | –
O=C(O)/C=C/C(=O)Nc1ccc(S(=O)(=O)Nc2nccs2)cc1 | -0.031% | –
Nc1ccc(N)c([N+](=O)[O-])c1 | -0.457% [at 91.3 µM] | –
N#Cc1c(N(CC(=O)O)CC(=O)O)sc(C(=O)O)c1CC(=O)O | -0.0006% | –
N[C@@H](Cc1ccc(O)c(O)c1)C(=O)O | 0.0169% | –
CC(C)c1ccc2sc3ccccc3c(=O)c2c1 | 0.0077% [at 91.3 µM] | –
